± gives the standard deviation.
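Note: 1 nM active piRISC with 0.1 nM target library at 33 °C single turnover.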

For this experiment, the system named is MILI (PIWIL2) piRISC loaded with L1MC piRNA (26 nt). Kind of experiment: pre-steady-state target cleavage rate (min^-1); guide: L1MC piRNA 5'p-UAACUAAAUACUAUGCAAGCUGUAGG; MIWI and MILI are mouse PIWI proteins and EfPiwi is from a freshwater sponge; tags in brackets are library labels; higher = faster piRNA-guided slicing of the target. The following applies: auxiliary factor: 500 nM mouse GTSF1. The method in brief: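 Active affinity-purified piRISC carrying one synthetic guide (1 nM) was mixed with a transcribed, DNA-blocked target RNA library […] in HEPES–potassium acetate buffer at 33 °C for 0–8 or 0–960 min, with or without 500 nM GTSF1 partner protein. Uncleaved targets were then sequenced and normalised to depth and to weakly complementary targets. Three trials were pooled, and k3 was capped at 0.0001 min^-1. A burst-and-steady-state fit was applied to obtain the pre-steady-state cleavage rate.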
With UCCUGGAUCAGCUUGCAUAGCAUUUAGUUA, the “pre-steady-state target cleavage rate” value was found to be 0.08 ± 0.012. For UCCUGGAUCACGUUGCAUAGUAUUUAGAAA, the “pre-steady-state target cleavage rate” value amounted to 0.128 ± 0.022. With UCCUCCUACAGGUUGCAUAGUAUUUUCAAA, the “pre-steady-state target cleavage rate” value is 0.0497 ± 0.013.

As to UCCUGGUACAGCUUGCAUAGAAUUUAGUAA, the “pre-steady-state target cleavage rate” value amounted to 0.0567 ± 0.024. For UCCUGGAUCUGCUUGCAUAGUAUAUAGUUA, the “pre-steady-state target cleavage rate” value turned out to be 0.191 ± 0.019.

In the case of UCCUGGUACAGCUUGCAUAGUAUAAACAAA, the “pre-steady-state target cleavage rate” value stood at 0.0195 ± 0.0074. In the case of UCCUGGAACAGCUUGCAUAGUAUAAUGUAA, the “pre-steady-state target cleavage rate” value amounted to 0.014 ± 0.0065. For UCCUGGAACAGCUUGCAUCGUAUUUAGUUA, the “pre-steady-state target cleavage rate” value turned out to be 0.0882 ± 0.013. For UCCUGGAUGUCCUUCCAUAGUAUUUAGUUA, the “pre-steady-state target cleavage rate” value came out at 0.0223 ± 0.008.

UCCUGCUAGAGCUUGCAUAGUAUUUAGAAA: the “pre-steady-state target cleavage rate” value stood at 0.205 ± 0.042.

Regarding UCCUCCUACACCUUCCAUAGUAUUUAGUUA, the “pre-steady-state target cleavage rate” value turned out to be 0.0308 ± 0.014. In the case of UCCUGGAAGAGCUUGCAUACUAUUUAGUUA, the “pre-steady-state target cleavage rate” value came out at 0.0778 ± 0.014. On to UCCUGGUACAGCAAGCAUAGUAUUUACAAA, for which the “pre-steady-state target cleavage rate” value was 0.0528 ± 0.019. In the case of UCCUCCUACAGCUUGCAUAGGAUUUAGUUA, the “pre-steady-state target cleavage rate” value was found to be 0.0118 ± 0.0044. As to UCCUGCAUGAGCUUGCAUAGUAUUUAGAAA, the “pre-steady-state target cleavage rate” value is 0.157 ± 0.028.

UCCUGGAUGUGCAUGCAUAGUAUUUAGAUA: the “pre-steady-state target cleavage rate” value turned out to be 0.146 ± 0.032. UCCUCCUACAGCUUGCAUAGUAUUGUAGUUA: the “pre-steady-state target cleavage rate” value was determined as 0.166 ± 0.045.

Turning to UCCUGGAUCAGCUUGCAUAGUACUUUAGUUA, the “pre-steady-state target cleavage rate” value amounted to 0.14 ± 0.016. Turning to UCCUGCUACAGCAUCCAUAGUAUUUAGUUA, the “pre-steady-state target cleavage rate” value came out at 0.195 ± 0.047. With UCCUGGAACAGCAACCAUAGUAUUUAGAAA, the “pre-steady-state target cleavage rate” value is 0.018 ± 0.0072.

On to UCCUGGAUGAGCUUGCAUAGUAUGUAGUUA, for which the “pre-steady-state target cleavage rate” value was found to be 0.162 ± 0.033.

For UCCUGGGACAGCUUGCAUAGUAUUUAGUUA, the “pre-steady-state target cleavage rate” value was determined as 0.231 ± 0.024. UCCUGGAACAGCUUGCAUAGUAUAAACAAA: the “pre-steady-state target cleavage rate” value was 0.0505 ± 0.015. In the case of UCCUGGAUCUGCUUGCAUAGUAUUUUCAAA, the “pre-steady-state target cleavage rate” value is 0.0366 ± 0.0094.

The values are drawn from the supplement of paper PMC10338343.
